The text below walks through data of PubChem BioAssay AID540355 (National Center for Advancing Translational Sciences (NCATS), 2011).

Some of the results follow. Results filed as inconclusive are left out. The source made the active and inactive calls. The call rests on the fitted dose curve; in most records, active means well fitted inhibition curve with a large enough effect; inconclusive means small, poorly fitted or top-dose-only effect; inactive means no such curve, though single readings can be large or run the other way.

4'-phosphopantetheinyl transferase Sfp (Bacillus subtilis (strain 168)), sequence (P39135 whole entry, looked up): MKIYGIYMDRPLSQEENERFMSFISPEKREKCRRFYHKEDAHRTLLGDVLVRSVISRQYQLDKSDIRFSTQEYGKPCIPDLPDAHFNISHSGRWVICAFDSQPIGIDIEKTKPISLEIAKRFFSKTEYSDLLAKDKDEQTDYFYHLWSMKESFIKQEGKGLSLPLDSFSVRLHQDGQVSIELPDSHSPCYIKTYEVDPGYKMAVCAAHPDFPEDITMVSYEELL

In the experiment the target is 4'-phosphopantetheinyl transferase Sfp (Bacillus subtilis (strain 168)) (UniProt P39135). The experiment is described as follows: Gel-Based Assay for Inhibitos of Bacillus subtilis Sfp phosphopantetheinyl transferase (PPTase): Chemistry Optimization Followup. As to conditions: purified Sfp PPTase, gel-based product detection; series mostly up to 250 µM. The source says:
The covalent attachment of a phosphopantetheinyl (4'-PP) arm to a variety of synthases and other proteins is a key posttranslational protein modification. The 4'-PP is installed on the proteins post-translationally from coenzyme A (CoA) on a conserved serine residue by action of phosphopantetheinyl transferase (PPTase) enzymes. Phosphopantetheinylation is essential for synthase activity, and removal of the PPTase gene precludes natural product synthesis in microorganisms, or in the case of fatty acid biosynthesis, renders the organism unviable. PPTase enzymes belong to a distinct structural superfamily. Within bacteria, these enzymes are grouped into two classes based upon primary structure, the AcpS-Type and Sfp-Type PPTases.
Sfp-type PPTases, corresponding to an activator of surfactin production in Bacillus subtilis, are responsible for modifying type I polyketide and nonribosomal peptide synthases of prokaryotes. Sfp-type PPTases are responsible for the activation of a variety of pathogen-associated virulence factors. Among these compounds are toxins such as mycolactone from Mycobacterium ulcerans, siderophores such as vibriobactin from Vibrio cholerae or mycobactin from Mycobacterium tuberculosis, as well as the mycolic acids which form the waxy cell wall of Mycobacteria. The biosyntheses of these natural products are considered attractive targets for drug design.
In this assay, compounds were evaluated by monitoring of fluorescence transfer to whole carrier protein substrates via polyacrylamide gel electrophoresis. See Yasgar, et al. (PMID: 20094656) for further details on assay. This assay was used to evaluate follow-up compounds from the primary screen (AID: 1490).
NIH Chemical Genomics Center [NCGC]
NIH Molecular Libraries Probe Centers Network [MLPCN]
Assay Submitter (PI): Michael Burkart, University of California, San Diego
A DMSO solution of confirmed hits (0.5 microL) was added to a 1.33X enzyme solution (15 microL, containing 26.6 nM Sfp, 66 mM HEPES, 13.3 mM MgCl2, 0.0133% NP-40, 0.133% BSA, pH 7.6). After a 10 minute incubation, the enzymatic reaction was initiated by the addition of 4 X substrate solution (4 microL, containing 50 microM Rhodamine CoA and 50 microM apo-Actinorhodin-ACP). The reactions were terminated after a 30 minute incubation at room temperature by the addition of 2X quench solution (20 microL, containing 4 M Urea, 25 mM EDTA, 0.004% phenol red, pH 8.0). Samples were separated under native conditions on a 20% polyacrylamide gel using standard Laemmli conditions. Following the run, gels were imaged with a Chemi-Doc Plus imager (Bio-Rad, Hercules, CA) and band intensity quantified using the ImageJ software package. Pixel density values were normalized to control wells (SCH202676) and fit with the 4-parameter Hill equation using in-house tools.
On to `COc1ccnc(NC(=S)N2CCN(c3ncc(C(F)(F)F)cc3Cl)CC2)c1`, for which the Potency was 3.02 µM (active).

Take `Cc1cc(C)nc(NC(=S)N2CCN(c3cccc(C(F)(F)F)c3)CC2)c1`: the Potency is 1.58 µM (active).

Turning to `COc1cccc(NC(=S)N2CCN(c3ccccc3C(F)(F)F)CC2)n1`, the Potency result is “inactive”.

For the compound `Cc1ccc(N2CCN(C(=S)Nc3cc(C)ccn3)CC2)cc1`, the Potency is 3.16 µM (active).

In the case of `COc1cccc(NC(=S)N2CCN(c3ccc(Cl)cc3Cl)CC2)n1`, the Potency entry is “inactive”.

For `FC(F)(F)c1cccc(N2CCN(C(=S)Nc3ccncc3)CC2)c1`, the Potency result was “inactive”.

In the case of `Cc1cc(C)nc(NC(=S)N2CCN(c3cccc(C#N)c3)CC2)c1`, the Potency is 10 µM (active).

Turning to `Cc1cc(C)nc(NC(=S)N2CCN(c3ccc(Cl)cc3C(F)(F)F)CC2)c1`, the Potency was 6.75 µM (active).

Turning to `Cc1cc(C)nc(NC(=S)N2CCN(c3ccc4nonc4c3)CC2)c1`, the Potency was 10 µM (active).
